Experiments:
Test in all cases: DAPPL (digital affinity profiling via proximity ligation, sequencing); 10 mM Tris-HCl pH 7.5, 50 mM NaCl, 1 mM DTT, 4% glycerol, room temperature, 30 min; GST-TFs on glutathione beads, 16-mer random dsDNA library, 0.1% formaldehyde crosslink after washing; high values mean tight binding
[1] = target: T1, FLI1 (Homo sapiens, UniProt Q01543 1-452); conditions: protein: recombinant; tags: N-terminal GST; dsDNA, one strand shown
T1 sequence: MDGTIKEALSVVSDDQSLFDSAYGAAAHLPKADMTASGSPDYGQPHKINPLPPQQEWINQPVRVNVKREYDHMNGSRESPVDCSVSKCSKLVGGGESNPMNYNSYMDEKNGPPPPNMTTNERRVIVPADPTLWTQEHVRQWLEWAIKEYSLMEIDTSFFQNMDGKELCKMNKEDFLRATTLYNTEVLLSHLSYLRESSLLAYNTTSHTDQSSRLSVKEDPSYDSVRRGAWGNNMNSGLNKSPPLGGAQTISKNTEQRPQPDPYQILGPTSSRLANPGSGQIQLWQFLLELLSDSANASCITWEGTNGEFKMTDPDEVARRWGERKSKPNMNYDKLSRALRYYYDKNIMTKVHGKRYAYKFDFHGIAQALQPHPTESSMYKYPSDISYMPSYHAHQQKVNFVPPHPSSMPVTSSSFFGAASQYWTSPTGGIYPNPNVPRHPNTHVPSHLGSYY
Summary of the method: (§1)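 Human transcription factors carrying a GST fusion were produced in yeast, bound to glutathione beads, tagged with DNA barcodes and pooled together with a tag-only sample. Each pool was held with 200 nmole of a random double-stranded 16-mer DNA library in Tris/NaCl/DTT/glycerol buffer for 30 min at room temperature, then washed, crosslinked in 0.1% formaldehyde, proximity-ligated with BsaI/T4 ligase (1 h, 37 °C), PCR-amplified and sequenced on an Illumina NextSeq500. Binding signal is the read frequency of each hexamer for a given factor divided by its frequency in the tag-only sample.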

[2] = target: T2, ELK1 (Homo sapiens, UniProt P19419 1-428); conditions: protein: recombinant; tags: N-terminal GST; dsDNA, one strand shown
T2 sequence: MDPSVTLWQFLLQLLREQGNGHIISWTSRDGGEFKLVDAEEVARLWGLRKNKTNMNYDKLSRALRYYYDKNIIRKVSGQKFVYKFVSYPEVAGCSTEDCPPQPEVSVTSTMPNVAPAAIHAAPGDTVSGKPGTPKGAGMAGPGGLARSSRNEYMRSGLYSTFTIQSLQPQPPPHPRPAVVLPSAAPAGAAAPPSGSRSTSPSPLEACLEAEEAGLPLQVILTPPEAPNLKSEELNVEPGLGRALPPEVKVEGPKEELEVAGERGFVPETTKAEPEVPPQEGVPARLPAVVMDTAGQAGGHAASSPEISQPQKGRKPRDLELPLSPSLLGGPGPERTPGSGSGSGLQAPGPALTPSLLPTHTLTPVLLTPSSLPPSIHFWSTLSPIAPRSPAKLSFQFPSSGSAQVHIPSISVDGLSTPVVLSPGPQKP
Summary of the method: as §1

[3] = target: T3, GABPA (Homo sapiens, UniProt Q06546 1-454); conditions: protein: recombinant; tags: N-terminal GST; dsDNA, one strand shown
T3 sequence: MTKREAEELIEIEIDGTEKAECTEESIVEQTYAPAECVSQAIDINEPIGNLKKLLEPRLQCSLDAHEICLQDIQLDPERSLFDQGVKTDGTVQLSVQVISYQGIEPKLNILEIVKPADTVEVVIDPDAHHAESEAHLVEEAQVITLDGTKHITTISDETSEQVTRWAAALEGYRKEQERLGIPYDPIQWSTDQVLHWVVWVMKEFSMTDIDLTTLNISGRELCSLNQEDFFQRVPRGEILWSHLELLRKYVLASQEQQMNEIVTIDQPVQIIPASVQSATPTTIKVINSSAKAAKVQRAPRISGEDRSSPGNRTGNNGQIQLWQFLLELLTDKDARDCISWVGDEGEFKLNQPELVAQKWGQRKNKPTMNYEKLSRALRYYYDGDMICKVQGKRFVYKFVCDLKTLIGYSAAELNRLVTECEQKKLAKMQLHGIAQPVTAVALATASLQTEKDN
Summary of the method: as §1

[4] = target: T4, ERG (Homo sapiens, UniProt P11308 1-479); conditions: protein: recombinant; tags: N-terminal GST; dsDNA, one strand shown
T4 sequence: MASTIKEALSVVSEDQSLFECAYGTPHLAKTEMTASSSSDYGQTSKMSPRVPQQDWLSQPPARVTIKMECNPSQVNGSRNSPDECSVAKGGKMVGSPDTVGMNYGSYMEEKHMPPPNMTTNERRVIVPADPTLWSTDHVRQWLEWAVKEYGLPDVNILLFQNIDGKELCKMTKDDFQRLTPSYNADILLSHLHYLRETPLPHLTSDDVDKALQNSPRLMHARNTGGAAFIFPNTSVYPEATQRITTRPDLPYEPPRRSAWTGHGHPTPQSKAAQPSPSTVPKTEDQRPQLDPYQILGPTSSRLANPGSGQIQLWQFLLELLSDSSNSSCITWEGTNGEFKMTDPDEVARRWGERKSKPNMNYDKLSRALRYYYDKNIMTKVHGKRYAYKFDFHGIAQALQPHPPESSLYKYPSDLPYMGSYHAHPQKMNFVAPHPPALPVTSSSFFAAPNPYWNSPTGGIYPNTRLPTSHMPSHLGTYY
Summary of the method: as §1

[5] = target: ELF1 (Homo sapiens, UniProt P32519 1-619); conditions: protein: recombinant; tags: N-terminal GST; dsDNA, one strand shown
Summary of the method: as §1

[6] = target: T5, EHF (Homo sapiens, UniProt Q9NZC4 1-300); conditions: protein: recombinant; tags: N-terminal GST; dsDNA, one strand shown
T5 sequence: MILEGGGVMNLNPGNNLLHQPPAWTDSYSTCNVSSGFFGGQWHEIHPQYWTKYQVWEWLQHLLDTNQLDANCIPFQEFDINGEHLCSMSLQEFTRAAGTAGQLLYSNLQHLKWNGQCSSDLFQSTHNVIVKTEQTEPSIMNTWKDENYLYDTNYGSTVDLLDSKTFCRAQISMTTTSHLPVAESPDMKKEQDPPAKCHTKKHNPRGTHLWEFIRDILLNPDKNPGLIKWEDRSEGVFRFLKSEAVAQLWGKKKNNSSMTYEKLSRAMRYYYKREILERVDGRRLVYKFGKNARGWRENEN
Summary of the method: as §1

[7] = target: SPI1 (Homo sapiens, UniProt P17947 1-270); conditions: protein: recombinant; tags: N-terminal GST; dsDNA, one strand shown
Summary of the method: as §1

[8] = target: SPIB (Homo sapiens, UniProt Q01892 1-262); conditions: protein: recombinant; tags: N-terminal GST; dsDNA, one strand shown
Summary of the method: as §1

[9] = target: T6, ELK3 (Homo sapiens, UniProt P41970 1-407); conditions: protein: recombinant; tags: N-terminal GST; dsDNA, one strand shown
T6 sequence: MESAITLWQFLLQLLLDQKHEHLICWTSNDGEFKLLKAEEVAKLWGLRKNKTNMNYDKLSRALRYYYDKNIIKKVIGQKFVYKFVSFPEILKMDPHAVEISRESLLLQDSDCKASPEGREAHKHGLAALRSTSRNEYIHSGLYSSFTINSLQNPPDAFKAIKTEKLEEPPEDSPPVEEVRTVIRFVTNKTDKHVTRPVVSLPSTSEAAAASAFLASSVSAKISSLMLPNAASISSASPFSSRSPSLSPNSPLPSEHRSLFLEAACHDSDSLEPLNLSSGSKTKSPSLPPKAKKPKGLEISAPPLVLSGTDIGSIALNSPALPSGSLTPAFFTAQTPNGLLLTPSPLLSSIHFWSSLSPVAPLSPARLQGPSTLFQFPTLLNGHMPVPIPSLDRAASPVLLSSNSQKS
Summary of the method: as §1

[10] = target: T7, FEV (Homo sapiens, UniProt Q99581 1-238); conditions: protein: recombinant; tags: N-terminal GST; dsDNA, one strand shown
T7 sequence: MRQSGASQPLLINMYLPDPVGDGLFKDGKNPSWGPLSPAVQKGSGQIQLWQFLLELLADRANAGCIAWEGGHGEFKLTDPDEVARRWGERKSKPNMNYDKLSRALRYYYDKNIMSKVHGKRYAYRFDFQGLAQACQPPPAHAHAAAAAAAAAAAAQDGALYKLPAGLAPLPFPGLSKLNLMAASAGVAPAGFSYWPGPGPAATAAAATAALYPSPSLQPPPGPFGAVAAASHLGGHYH
Summary of the method: as §1

[11] = target: ETV5 (Homo sapiens, UniProt P41161 1-510); conditions: protein: recombinant; tags: N-terminal GST; dsDNA, one strand shown
Summary of the method: as §1

[12] = target: HSF1 (Homo sapiens, UniProt Q00613 1-529); conditions: protein: recombinant; tags: N-terminal GST; chain copies: 3; dsDNA, one strand shown
Summary of the method: as §1

[13] = target: T8, SPIC (Homo sapiens, UniProt Q8N5J4 1-248); conditions: protein: recombinant; tags: N-terminal GST; dsDNA, one strand shown
T8 sequence: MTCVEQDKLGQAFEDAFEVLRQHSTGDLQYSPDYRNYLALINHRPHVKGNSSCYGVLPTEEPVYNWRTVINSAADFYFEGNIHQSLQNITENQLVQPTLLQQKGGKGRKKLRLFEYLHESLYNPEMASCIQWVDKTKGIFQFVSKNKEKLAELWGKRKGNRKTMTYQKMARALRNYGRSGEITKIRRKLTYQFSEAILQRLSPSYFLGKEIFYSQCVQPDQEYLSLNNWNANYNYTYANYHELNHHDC
Summary of the method: as §1

[14] = target: ELF4 (Homo sapiens, UniProt Q99607 1-663); conditions: protein: recombinant; tags: N-terminal GST; dsDNA, one strand shown
Summary of the method: as §1

[15] = target: T9, ELK4 (Homo sapiens, UniProt P28324-2 1-405); conditions: protein: recombinant; tags: N-terminal GST; dsDNA, one strand shown
T9 sequence: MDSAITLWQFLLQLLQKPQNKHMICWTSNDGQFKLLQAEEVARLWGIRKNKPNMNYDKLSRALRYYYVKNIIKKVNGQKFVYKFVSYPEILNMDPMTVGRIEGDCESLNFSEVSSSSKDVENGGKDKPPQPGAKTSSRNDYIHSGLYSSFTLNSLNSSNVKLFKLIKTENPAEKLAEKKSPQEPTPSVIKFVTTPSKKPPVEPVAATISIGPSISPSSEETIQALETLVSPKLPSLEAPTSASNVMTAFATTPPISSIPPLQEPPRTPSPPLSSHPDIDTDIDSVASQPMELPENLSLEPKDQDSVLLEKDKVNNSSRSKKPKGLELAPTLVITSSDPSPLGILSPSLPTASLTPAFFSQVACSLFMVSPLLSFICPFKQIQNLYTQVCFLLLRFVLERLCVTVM
Summary of the method: as §1

[16] = target: T10, ETV2 (Homo sapiens, UniProt O00321 1-342); conditions: protein: recombinant; tags: N-terminal GST; dsDNA, one strand shown
T10 sequence: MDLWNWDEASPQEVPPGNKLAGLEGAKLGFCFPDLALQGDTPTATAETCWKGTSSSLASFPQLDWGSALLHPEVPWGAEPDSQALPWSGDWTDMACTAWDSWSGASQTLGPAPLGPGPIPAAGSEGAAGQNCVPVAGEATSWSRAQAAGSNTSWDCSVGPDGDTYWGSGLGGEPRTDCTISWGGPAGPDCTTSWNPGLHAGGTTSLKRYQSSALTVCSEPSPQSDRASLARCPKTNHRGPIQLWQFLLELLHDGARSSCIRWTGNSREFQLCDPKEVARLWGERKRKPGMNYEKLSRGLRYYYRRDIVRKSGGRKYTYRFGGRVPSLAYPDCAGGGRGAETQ
Summary of the method: as §1

[17] = target: T11, ELF3 (Homo sapiens, UniProt P78545 1-371); conditions: protein: recombinant; tags: N-terminal GST; dsDNA, one strand shown
T11 sequence: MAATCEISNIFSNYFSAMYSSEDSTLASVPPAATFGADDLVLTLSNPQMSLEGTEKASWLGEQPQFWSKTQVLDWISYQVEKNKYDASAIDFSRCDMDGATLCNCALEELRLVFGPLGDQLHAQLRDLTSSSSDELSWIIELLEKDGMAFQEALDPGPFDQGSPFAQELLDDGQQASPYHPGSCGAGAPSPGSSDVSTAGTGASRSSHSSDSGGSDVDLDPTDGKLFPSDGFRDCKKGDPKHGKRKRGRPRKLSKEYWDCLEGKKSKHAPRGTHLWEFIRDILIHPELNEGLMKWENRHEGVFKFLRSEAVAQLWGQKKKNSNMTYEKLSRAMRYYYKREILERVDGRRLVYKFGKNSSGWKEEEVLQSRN
Summary of the method: as §1

[18] = target: ETV1 (Homo sapiens, UniProt P50549 1-477); conditions: protein: recombinant; tags: N-terminal GST; dsDNA, one strand shown
Summary of the method: as §1

Chain of ETV1 (P50549 whole entry): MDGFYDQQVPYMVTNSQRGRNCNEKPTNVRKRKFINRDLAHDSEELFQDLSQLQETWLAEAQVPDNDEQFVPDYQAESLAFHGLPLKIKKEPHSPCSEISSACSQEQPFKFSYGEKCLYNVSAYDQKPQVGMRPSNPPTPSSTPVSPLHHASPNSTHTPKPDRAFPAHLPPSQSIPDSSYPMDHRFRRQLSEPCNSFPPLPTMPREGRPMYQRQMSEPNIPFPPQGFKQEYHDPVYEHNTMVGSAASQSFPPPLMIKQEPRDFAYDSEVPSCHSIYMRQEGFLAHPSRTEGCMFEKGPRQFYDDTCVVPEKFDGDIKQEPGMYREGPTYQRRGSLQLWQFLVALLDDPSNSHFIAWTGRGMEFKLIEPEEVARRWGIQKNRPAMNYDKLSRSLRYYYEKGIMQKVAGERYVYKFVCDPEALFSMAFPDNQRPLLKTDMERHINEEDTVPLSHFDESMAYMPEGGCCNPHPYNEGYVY
Chain of ELF1 (P32519 whole entry): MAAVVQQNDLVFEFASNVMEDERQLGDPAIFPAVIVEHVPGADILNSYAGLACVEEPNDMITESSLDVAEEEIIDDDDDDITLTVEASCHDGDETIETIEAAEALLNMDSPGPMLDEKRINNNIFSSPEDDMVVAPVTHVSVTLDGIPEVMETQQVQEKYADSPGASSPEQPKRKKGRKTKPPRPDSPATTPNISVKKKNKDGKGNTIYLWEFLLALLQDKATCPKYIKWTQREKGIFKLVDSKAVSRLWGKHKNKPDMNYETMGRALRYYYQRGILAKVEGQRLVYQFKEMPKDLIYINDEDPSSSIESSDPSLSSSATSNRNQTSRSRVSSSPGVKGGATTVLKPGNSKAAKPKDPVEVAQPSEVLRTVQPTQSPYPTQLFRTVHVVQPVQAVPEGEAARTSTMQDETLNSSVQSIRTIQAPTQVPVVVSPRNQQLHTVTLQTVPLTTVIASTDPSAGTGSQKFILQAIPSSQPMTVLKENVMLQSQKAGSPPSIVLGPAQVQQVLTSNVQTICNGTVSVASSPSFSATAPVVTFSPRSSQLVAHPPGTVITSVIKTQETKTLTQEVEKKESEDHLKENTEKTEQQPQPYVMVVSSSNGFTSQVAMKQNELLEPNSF
Chain of HSF1 (Q00613 whole entry): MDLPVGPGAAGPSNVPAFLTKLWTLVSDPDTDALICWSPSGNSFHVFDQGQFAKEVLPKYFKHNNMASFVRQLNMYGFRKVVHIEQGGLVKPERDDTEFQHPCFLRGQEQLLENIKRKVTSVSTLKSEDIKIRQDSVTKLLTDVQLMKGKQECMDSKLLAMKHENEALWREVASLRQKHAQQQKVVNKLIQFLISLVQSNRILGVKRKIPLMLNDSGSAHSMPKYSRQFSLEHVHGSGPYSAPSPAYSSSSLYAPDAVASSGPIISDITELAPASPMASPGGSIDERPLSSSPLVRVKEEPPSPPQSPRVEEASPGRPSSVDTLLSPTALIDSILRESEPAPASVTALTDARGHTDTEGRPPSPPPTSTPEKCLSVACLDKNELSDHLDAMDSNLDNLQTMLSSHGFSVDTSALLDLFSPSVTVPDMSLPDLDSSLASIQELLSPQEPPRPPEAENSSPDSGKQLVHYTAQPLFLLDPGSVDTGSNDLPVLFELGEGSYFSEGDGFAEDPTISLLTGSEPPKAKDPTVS
Chain of ELF4 (Q99607 whole entry): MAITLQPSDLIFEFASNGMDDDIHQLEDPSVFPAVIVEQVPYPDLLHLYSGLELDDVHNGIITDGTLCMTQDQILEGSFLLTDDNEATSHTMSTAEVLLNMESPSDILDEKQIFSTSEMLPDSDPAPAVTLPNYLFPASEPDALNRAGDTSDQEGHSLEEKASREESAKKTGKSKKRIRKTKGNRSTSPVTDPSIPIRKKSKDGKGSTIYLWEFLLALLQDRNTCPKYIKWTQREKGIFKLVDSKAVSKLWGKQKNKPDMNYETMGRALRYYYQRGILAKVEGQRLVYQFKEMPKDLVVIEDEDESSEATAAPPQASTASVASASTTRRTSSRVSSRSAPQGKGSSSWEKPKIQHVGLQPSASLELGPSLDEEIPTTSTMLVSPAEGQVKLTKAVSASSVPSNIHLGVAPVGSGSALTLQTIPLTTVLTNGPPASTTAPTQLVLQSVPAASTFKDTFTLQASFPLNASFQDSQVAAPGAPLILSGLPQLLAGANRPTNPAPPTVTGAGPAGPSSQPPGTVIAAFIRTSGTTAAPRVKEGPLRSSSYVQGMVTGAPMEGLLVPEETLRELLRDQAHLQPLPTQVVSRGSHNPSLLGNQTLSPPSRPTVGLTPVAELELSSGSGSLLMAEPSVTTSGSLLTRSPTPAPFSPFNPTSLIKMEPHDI
Chain of ETV5 (P41161 whole entry): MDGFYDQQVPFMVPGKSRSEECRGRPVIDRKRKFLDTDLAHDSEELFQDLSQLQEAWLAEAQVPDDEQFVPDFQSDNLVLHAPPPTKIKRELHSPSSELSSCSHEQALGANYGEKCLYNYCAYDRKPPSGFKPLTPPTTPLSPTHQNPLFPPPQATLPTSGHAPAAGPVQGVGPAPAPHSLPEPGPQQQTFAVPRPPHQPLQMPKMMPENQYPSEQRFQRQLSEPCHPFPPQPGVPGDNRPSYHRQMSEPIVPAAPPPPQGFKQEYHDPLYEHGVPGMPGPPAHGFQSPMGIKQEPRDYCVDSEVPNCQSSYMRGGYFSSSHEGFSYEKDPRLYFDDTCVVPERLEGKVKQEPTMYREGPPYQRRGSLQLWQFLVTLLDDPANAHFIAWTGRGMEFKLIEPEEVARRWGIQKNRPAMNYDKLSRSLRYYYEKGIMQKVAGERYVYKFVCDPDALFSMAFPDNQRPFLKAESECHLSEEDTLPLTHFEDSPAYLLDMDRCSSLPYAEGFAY
Chain of SPIB (Q01892 whole entry): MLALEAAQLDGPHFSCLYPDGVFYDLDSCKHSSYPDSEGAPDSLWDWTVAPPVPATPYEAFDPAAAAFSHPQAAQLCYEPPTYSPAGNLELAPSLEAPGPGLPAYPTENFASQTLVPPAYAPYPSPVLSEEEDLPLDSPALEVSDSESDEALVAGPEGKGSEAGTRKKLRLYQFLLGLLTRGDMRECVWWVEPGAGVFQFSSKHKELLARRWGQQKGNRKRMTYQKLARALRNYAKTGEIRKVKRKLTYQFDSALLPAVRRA

## ACTGCC
[1]
  binding signal: 1.47 fold enrichment (6-mer frequency, TF over GST control)
[2]
  binding signal: 1.44 fold enrichment (6-mer frequency, TF over GST control)
[3]
  binding signal: 1.44 fold enrichment (6-mer frequency, TF over GST control)
[4]
  binding signal: 1.44 fold enrichment (6-mer frequency, TF over GST control)
[5]
  binding signal: 1.42 fold enrichment (6-mer frequency, TF over GST control)
[6]
  binding signal: 1.46 fold enrichment (6-mer frequency, TF over GST control)
[7]
  binding signal: 1.48 fold enrichment (6-mer frequency, TF over GST control)
[8]
  binding signal: 1.41 fold enrichment (6-mer frequency, TF over GST control)
[9]
  binding signal: 1.3 fold enrichment (6-mer frequency, TF over GST control)
[10]
  binding signal: 1.39 fold enrichment (6-mer frequency, TF over GST control)
[11]
  binding signal: 1.38 fold enrichment (6-mer frequency, TF over GST control)
[12]
  binding signal: 1.06 fold enrichment (6-mer frequency, TF over GST control)
[13]
  binding signal: 1.61 fold enrichment (6-mer frequency, TF over GST control)
[14]
  binding signal: 1.39 fold enrichment (6-mer frequency, TF over GST control)
[15]
  binding signal: 1.31 fold enrichment (6-mer frequency, TF over GST control)
[16]
  binding signal: 1.16 fold enrichment (6-mer frequency, TF over GST control)
[17]
  binding signal: 1.24 fold enrichment (6-mer frequency, TF over GST control)
[18]
  binding signal: 1.3 fold enrichment (6-mer frequency, TF over GST control)

Source: article PMC7862700, “An all-to-all approach to the identification of sequence-specific readers for epigenetic DNA modifications on cytosine”
